From PubChem BioAssay (NCATS)
Records with an inconclusive call do not appear. Calls of active or inactive are those of the source. Calls come from the whole dose curve; as a rule, active = well fitted curve in the direction sought with a large enough effect; inconclusive = small, poorly fitted or top-dose-only effect, or another doubt; inactive = no such curve, though single readings can be large; an effect the other way counts as inactive or inconclusive.

Tests used:
[1] = test system: Es-2; assay: Primary qHTS to identify gynecologic anti-cancer compounds using libraries of approved drugs and bioactive compounds (AID 1345084); details: Gynecologic cancer cell panel viability, ATPlite luminescence, 48 h; series mostly up to 57.5 µM; note: nearly all actives have a fitted effect of over 55% in size
Procedure, shortened: (§1)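 Measured: luminescence after ATPlite addition (15 min, RT). Exposure: 48 h, 37 C, 5% CO2.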

[2] = test system: HeLa; assay: as above; details: Gynecologic cancer cell panel viability, ATPlite luminescence, 48 h; series mostly up to 57.5 µM
Procedure, shortened: as §1

[3] = test system: Hek293T; assay: as above; details: Gynecologic cancer cell panel viability, ATPlite luminescence, 48 h, control line for the selectivity index; series mostly up to 57.5 µM
Procedure, shortened: as §1

[4] = test system: JEG-3; assay: as above; details: Gynecologic cancer cell panel viability, ATPlite luminescence, 48 h; series mostly up to 57.5 µM
Procedure, shortened: as §1

[5] = test system: OV90; assay: as above; details: Gynecologic cancer cell panel viability, ATPlite luminescence, 48 h; series mostly up to 57.5 µM
Procedure, shortened: as §1

[6] = test system: PA-1; assay: as above; details: Gynecologic cancer cell panel viability, ATPlite luminescence, 48 h; series mostly up to 57.5 µM
Procedure, shortened: as §1

[7] = test system: SKOV3; assay: as above; details: Gynecologic cancer cell panel viability, ATPlite luminescence, 48 h; series mostly up to 57.5 µM
Procedure, shortened: as §1

[8] = test system: Tov-21-G; assay: as above; details: Gynecologic cancer cell panel viability, ATPlite luminescence, 48 h; series mostly up to 57.5 µM
Procedure, shortened: as §1

[9] = test system: Tov112D; assay: as above; details: Gynecologic cancer cell panel viability, ATPlite luminescence, 48 h; series mostly up to 57.5 µM
Procedure, shortened: as §1

[10] = Drug repurposing screens with cells derived from glioblastoma tumor samples (AID 1345199); details: GBM patient neurospheres viability, ATP luminescence, 48 h; note: nearly all actives have a fitted effect of over 40% in size; note: potency is the fitted concentration of half-maximal effect
Procedure, shortened: (§2)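 Primary testing used CD133+ neurospheres from four GBM patients, seven concentrations, 48 h exposure and ATP-based viability; confirmation added three slower-growing patient lines.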

[11] = test system: astro; assay: as above; details: viability, ATP luminescence, 48 h; series mostly up to 45.9 µM
Procedure, shortened: as §2

[12] = at 45.9 µM (top of the series), tumour line B
[13] = at 45.9 µM (top of the series), tumour line D
[14] = at 46.1 µM (top of the series), tumour line C
[15] = at 20 µM (top of the series), tumour line C
[16] = at 21.2 µM (top of the series), tumour line B
[17] = at 21.2 µM (top of the series), tumour line D
% is set by controls: 0 for no effect and ±100 for the full control effect.

CC(=O)Nc1ncc([N+](=O)[O-])s1
inactive: Potency [1] | Potency [2] | Potency [3] | Potency [4] | Potency [5] | Potency [6] | Potency [7] | Potency [8] | Potency [9] | activity, negative = cell killing [10, 12] -7.38% | activity, negative = cell killing [10, 13] -8.31% | activity, negative = cell killing [10, 14] -21.7% | Potency [11]

Cc1ccccc1OCC(O)CO (stereo not drawn)
inactive: Potency [1] | Potency [2] | Potency [3] | Potency [4] | Potency [5] | Potency [6] | Potency [7] | Potency [8] | Potency [9] | activity, negative = cell killing [10, 12] -8.02% | activity, negative = cell killing [10, 13] -9.22% | activity, negative = cell killing [10, 14] -19.6% | Potency [11]

C[N+]1(C)CCC(=C(c2ccccc2)c2ccccc2)CC1
inactive: Potency [1] | Potency [2] | Potency [3] | Potency [4] | Potency [5] | Potency [6] | Potency [7] | Potency [8] | Potency [9] | activity, negative = cell killing [10, 15] 3.13% | activity, negative = cell killing [10, 16] -8.97% | activity, negative = cell killing [10, 17] 4.56% | Potency [11]

N[C@H](C(=O)O)[C@@H](O)c1ccc(O)c(O)c1
inactive: Potency [1] | Potency [2] | Potency [3] | Potency [4] | Potency [5] | Potency [6] | Potency [7] | Potency [8] | Potency [9] | activity, negative = cell killing [10, 12] -8.13% | activity, negative = cell killing [10, 13] -33.1% | activity, negative = cell killing [10, 14] -8.89% | Potency [11]

Nc1nc(-c2ccccc2)c(Br)c(=O)[nH]1
inactive: Potency [1] | Potency [2] | Potency [3] | Potency [4] | Potency [5] | Potency [6] | Potency [7] | Potency [8] | Potency [9] | activity, negative = cell killing [10, 12] -8.97% | activity, negative = cell killing [10, 13] -11.4% | activity, negative = cell killing ([10]; at 46 µM (top of the series), tumour line A) -28.3% | Potency [11]

CN(C)CCOC(=O)C(c1ccccc1)C1(O)CCCC1 (stereo not drawn)
inactive: Potency [1] | Potency [2] | Potency [3] | Potency [4] | Potency [5] | Potency [6] | Potency [7] | Potency [8] | Potency [9] | activity, negative = cell killing [10, 12] -2.94% | activity, negative = cell killing [10, 13] -18.8% | activity, negative = cell killing [10, 14] -22.9% | Potency [11]

CCCCN1C[C@H](O)[C@@H](O)[C@H](O)[C@H]1CO
inactive: Potency [1] | Potency [2] | Potency [3] | Potency [4] | Potency [5] | Potency [6] | Potency [7] | Potency [8] | Potency [9] | activity, negative = cell killing [10, 12] -11.2% | activity, negative = cell killing [10, 13] -2.4% | activity, negative = cell killing [10, 14] -21.4% | Potency [11]

CC(C(=O)O)c1cccc(Oc2ccccc2)c1 (stereo not drawn)
inactive: Potency [1] | Potency [2] | Potency [3] | Potency [4] | Potency [5] | Potency [6] | Potency [7] | Potency [8] | Potency [9] | activity, negative = cell killing [10, 15] 4.85% | activity, negative = cell killing [10, 16] -4.71% | activity, negative = cell killing [10, 17] -19.7% | Potency [11]

CC(C)[N+](C)(C)CC(O)COc1cccc2ccccc12 (stereo not drawn)
inactive: Potency [1] | Potency [2] | Potency [3] | Potency [4] | Potency [5] | Potency [6] | Potency [7] | Potency [8] | Potency [9] | activity, negative = cell killing [10, 12] -19.8% | activity, negative = cell killing [10, 13] -17.5% | activity, negative = cell killing [10, 14] -27.6% | Potency [11]

O=C1C(=O)c2ccccc2C(O)=C1C1CCC(c2ccc(Cl)cc2)CC1 (stereo not drawn)
active: Potency ([10]; tumour line A) 14.1 µM | Potency ([10]; tumour line D) 8.91 µM | Potency [11] 12.6 µM
inactive: Potency [1] | Potency [2] | Potency [3] | Potency [4] | Potency [5] | Potency [6] | Potency [7] | Potency [8] | Potency [9] | activity, negative = cell killing [10, 15] -16.4%

NC(=S)N/N=C/c1cccnc1
inactive: Potency [1] | Potency [2] | Potency [3] | Potency [4] | Potency [5] | Potency [6] | Potency [7] | Potency [8] | Potency [9] | activity, negative = cell killing [10, 12] -6.47% | activity, negative = cell killing [10, 13] 0.861% | activity, negative = cell killing [10, 14] -3.6% | Potency [11]

O=C1OC2(c3ccccc31)c1cc(Br)c(O)c(Br)c1Oc1c2cc(Br)c(O)c1Br
inactive: Potency [1] | Potency [2] | Potency [3] | Potency [4] | Potency [5] | Potency [6] | Potency [7] | Potency [8] | Potency [9] | activity, negative = cell killing [10, 12] -12.6% | activity, negative = cell killing [10, 13] -6.67% | activity, negative = cell killing [10, 14] -34.7% | Potency [11]

Cc1cccc(C)c1NC(=O)CN1CCCC1
inactive: Potency [1] | Potency [2] | Potency [3] | Potency [4] | Potency [5] | Potency [6] | Potency [7] | Potency [8] | Potency [9] | activity, negative = cell killing [10, 12] -9.15% | activity, negative = cell killing [10, 13] 5.92% | activity, negative = cell killing [10, 14] -8.15% | Potency [11]

COP(=O)(OC)OC(c1ccc(Cl)cc1)P(=O)(OC)OC (stereo not drawn)
inactive: Potency [1] | Potency [2] | Potency [3] | Potency [4] | Potency [5] | Potency [6] | Potency [7] | Potency [8] | Potency [9] | activity, negative = cell killing [10, 12] -15.7% | activity, negative = cell killing [10, 13] -14.1% | activity, negative = cell killing [10, 14] -24.8% | Potency [11]

Cc1cc2c(OCC(CNC(C)(C)C)OC(=O)c3ccccc3)cccc2[nH]1 (stereo not drawn)
inactive: Potency [1] | Potency [2] | Potency [3] | Potency [4] | Potency [5] | Potency [6] | Potency [7] | Potency [8] | Potency [9] | activity, negative = cell killing [10, 12] -19.3% | activity, negative = cell killing [10, 13] -5.62% | activity, negative = cell killing [10, 14] -10.8% | Potency [11]

C/C=C/C=N/NC(=O)c1ccncc1
inactive: Potency [1] | Potency [2] | Potency [3] | Potency [4] | Potency [5] | Potency [6] | Potency [7] | Potency [8] | Potency [9] | activity, negative = cell killing [10, 12] -13.6% | activity, negative = cell killing [10, 13] -18.3% | activity, negative = cell killing [10, 14] -22.3% | Potency [11]
